# Activity calls are given as the source filed them. Rule as the data show it, unless noted: active = inhibition above about 80%; inactive = the rest.
# Experiments:
# [1] = LFS_MB_P medulloblastoma growth inhibition, cell-based, chromothripsis tumors, cisplatin or BGB combos (AID 1671449); conditions: LFS_MB_P medulloblastoma cells;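 also: cells exposed for 96 hours; 0% = vehicle DMSO and 100% = killing by high DMSO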
# [2] = HDN33 neuroblastoma growth inhibition, cell-based, chromothripsis tumors, cisplatin or BGB combos (AID 1671450); conditions: HDN33 neuroblastoma cells, stronger effect = higher value;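 also: cells exposed to compound for four days; 0% = vehicle DMSO and 100% = cell killing by high DMSO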
# [3] = ICB984 medulloblastoma cell growth inhibition, synergistic combos for chromothripsis tumors, cisplatin or BGB combos (AID 1671451; call rule not given here;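 also: cells exposed for 96 hours before readout; 0% = vehicle DMSO and 100% = killing by high DMSO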); conditions: ICB984 medulloblastoma cells, drug combinations, stronger effect = higher value
# [4] = LFS_MB_1R medulloblastoma cell growth inhibition, synergistic combos for chromothripsis tumors, cisplatin or BGB combos (AID 1671452); conditions: LFS_MB_1R medulloblastoma cells, stronger effect = higher value;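 also: cells exposed for 96 hours before readout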
# [5] = HTB85 osteosarcoma cell growth inhibition, synergistic combos for chromothripsis tumors, BGB or cisplatin IC20 combos (AID 1671453); conditions: HTB85 osteosarcoma cells, drug combinations, stronger effect = higher value;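 also: cells exposed for 96 hours before readout; 0% = vehicle DMSO and 100% = high DMSO killing control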
# [6] = CRL2098 osteosarcoma cell growth inhibition, synergistic combos for chromothripsis tumors, BGB or cisplatin IC20 combos (AID 1671454); conditions: CRL2098 osteosarcoma cells, drug combinations, stronger effect = higher value;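 also: cells exposed for 96 h before readout; 0% = vehicle DMSO and 100% = killing by high DMSO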
# [7] = HD-MB03 medulloblastoma cell growth inhibition, synergistic combos for chromothripsis tumors, BGB or cisplatin IC20 combos (AID 1671455; in the data active = inhibition above about 83%;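 also: 0% = vehicle DMSO and 100% = high DMSO as cytotoxic control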); conditions: HD-MB03 medulloblastoma cells, stronger effect = higher value
# [8] = UWB1.289 ovarian carcinoma cell growth inhibition, synergistic combos for chromothripsis tumors, BGB or cisplatin combos (AID 1671456); conditions: UWB1.289 ovarian carcinoma cells, stronger effect = higher value;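 also: cells exposed to compound for four days; 0% = vehicle DMSO and 100% = killing by high DMSO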
# [9] = LFS_MB_2R medulloblastoma cell growth inhibition, synergistic combos for chromothripsis tumors, cisplatin combos (AID 1671457); conditions: LFS_MB_2R medulloblastoma cells, stronger effect = higher value;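 also: cells exposed to compound for four days before readout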
# [10] = MDA-MB-436 breast carcinoma cell growth inhibition, synergistic combos for chromothripsis tumors, BGB or cisplatin combos (AID 1671458; call rule not given here;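 also: cells exposed for 96 hours; 0% = vehicle DMSO and 100% = killing by high DMSO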); conditions: MDA-MB-436 breast carcinoma growth inhibition, drug combinations, stronger effect = higher value
# [11] = UWB1.289_BRCA1 ovarian cancer growth, cell-based, BGB or cisplatin combinations (AID 1671459); conditions: UWB1.289 BRCA1 ovarian carcinoma, drug combinations, stronger effect = higher value
# [12] = human astrocyte viability loss, single and combined drugs, cytotoxicity control for chromothriptic childhood tumor combination screen, cell-based, BGB or cisplatin IC20 combos (AID 1671460); conditions: Human astrocytes, drug combinations, stronger effect = higher value;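 also: cells exposed to compounds for 96 hours before viability readout; 0% = vehicle and 100% = killing control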
# [13] = growth inhibition of BT084 medulloblastoma cells, cell-based, ICGC_MB145, cisplatin and BGB IC40 combos (AID 1671461); conditions: drug combinations, stronger effect = higher value;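 also: cells exposed to drugs for 96 hours; 0% = vehicle DMSO and 100% = high DMSO full killing control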
# [14] = growth inhibition of RCMB18 medulloblastoma cells, cell-based, cisplatin and BGB IC40 combos (AID 1671462); conditions: stronger effect = higher value;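 also: cells exposed to compound for four days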
# [15] = growth inhibition of CRL1545 osteosarcoma cells, cell-based, cisplatin and BGB IC20 combos (AID 1671464); conditions: stronger effect = higher value;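 also: cells exposed to compound for 96 hours before readout; 0% = vehicle DMSO and 100% = high DMSO killing control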
# [16] = measured here: combination with BGB IC40, at 0.05 µM
# [17] = measured here: with BGB IC20 combination, at 0.5 µM
# [18] = measured here: with cisplatin IC20 combination, at 0.5 µM
# [19] = measured here: combination with cisplatin, at 0.5 µM
# [20] = measured here: combination with cisplatin, at 5 µM
structure (smiles),measurement,setting,value
C[C@@H]1O[C@@H](O[C@@H]2[C@@H](O)[C@H](OCCc3ccc(O)c(O)c3)O[C@H](CO)[C@H]2OC(=O)C=Cc2ccc(O)c(O)c2)[C@H](O)[C@H](O)[C@H]1O,inhibition,"[1]; at 0.5 µM, stronger effect = higher value",-19.7% (inactive)
same,inhibition,"[1]; measured here: combination with BGB IC20, at 0.005 µM",-7.94%
same,inhibition,"[1]; measured here: combination with BGB IC40, at 0.005 µM",-47.4%
same,inhibition,[1]; [16],-17.9%
same,inhibition,"[1]; measured here: combination with cisplatin, at 0.5 µM, stronger effect = higher value",-14.4%
same,inhibition,"[1]; measured here: combination with cisplatin, at 5 µM, stronger effect = higher value",-15.6%
same,inhibition,"[2]; BGB combo, at 5 µM",-0.831%
same,inhibition,[2]; at 0.5 µM,5.6% (inactive)
same,inhibition,"[2]; cisplatin combo, at 5 µM",41%
same,inhibition,[2]; [17],2.02%
same,inhibition,[2]; [18],15.9%
same,inhibition,"[2]; single agent, at 5 µM",21.8%
same,inhibition,"[3]; BGB IC20 combo, at 0.005 µM",-21.2%
same,inhibition,"[3]; BGB IC40 combo, at 0.005 µM",-5.21%
same,inhibition,"[3]; BGB IC40 combo, at 0.05 µM",-11.9%
same,inhibition,[3]; at 0.5 µM,-18.6% (inactive)
same,inhibition,"[3]; cisplatin combo, at 0.05 µM",-17.7%
same,inhibition,"[3]; cisplatin combo, at 0.5 µM",-31.1%
same,inhibition,"[3]; cisplatin combo, at 5 µM",-7.59%
same,inhibition,"[3]; measured here: 5 uM single agent, at 5 µM",-11%
same,inhibition,[4]; at 0.5 µM,-31.7% (inactive)
same,inhibition,[4]; [16],-26.1%
same,inhibition,[4]; [19],-49.4%
same,inhibition,[4]; [20],-50.3%
same,inhibition,[5]; at 0.5 µM,-2.22% (inactive)
same,inhibition,"[5]; measured here: with BGB IC20, at 0.5 µM",11%
same,inhibition,"[5]; measured here: with BGB IC20, at 5 µM",-2.54%
same,inhibition,"[5]; measured here: with cisplatin IC20, at 0.5 µM",-24.2%
same,inhibition,"[5]; measured here: with cisplatin IC20, at 5 µM",13.7%
same,inhibition,"[5]; single agent, at 5 µM",14.4%
same,inhibition,[6]; at 0.5 µM,-20.3% (inactive)
same,inhibition,"[6]; measured here: combination with BGB at IC20, at 0.5 µM",-22.9%
same,inhibition,"[6]; measured here: combination with cisplatin at IC20, at 0.5 µM",-10.2%
same,inhibition,[7]; at 0.5 µM,-12.4% (inactive)
same,inhibition,"[7]; measured here: combo with BGB at IC20, at 0.5 µM",-18%
same,inhibition,"[7]; measured here: combo with cisplatin at IC20, at 0.5 µM",-15.8%
same,inhibition,[8]; at 0.5 µM,2.22% (inactive)
same,inhibition,"[8]; measured here: inhibition with BGB combination, at 0.05 µM",-13.4%
same,inhibition,"[8]; measured here: inhibition with cisplatin combination, at 0.05 µM",-3.75%
same,inhibition,[9]; at 0.5 µM,-23.2% (inactive)
same,inhibition,[9]; [19],-31.6%
same,inhibition,[9]; [20],-36.7%
same,inhibition,[10]; at 0.5 µM,-13.3% (inactive)
same,inhibition,"[10]; measured here: BGB combination, at 0.5 µM",-5.37%
same,inhibition,"[10]; measured here: BGB combination, at 5 µM",-8.31%
same,inhibition,"[10]; measured here: cisplatin combination, at 0.5 µM",-39.6%
same,inhibition,"[10]; measured here: cisplatin combination, at 5 µM",-30.4%
same,inhibition,"[11]; BGB combination, concentration series, at 5 µM",-4.79%
same,inhibition,[11]; at 0.5 µM,2.12% (inactive)
same,inhibition,"[11]; cisplatin combination, concentration series, at 5 µM",23.8%
same,inhibition,[12]; at 0.5 µM,3.51% (inactive)
same,inhibition,"[12]; measured here: combo with BGB IC20, at 0.5 µM",-0.074%
same,inhibition,"[12]; measured here: combo with cisplatin IC20, at 0.5 µM",5.26%
same,inhibition,[13]; at 0.5 µM,-15.3% (inactive)
same,inhibition,"[13]; cisplatin combination, at 0.5 µM",-21.1%
same,inhibition,"[13]; cisplatin combination, at 5 µM",-157%
same,inhibition,"[13]; measured here: BGB IC40 combination 0.05 uM, at 0.05 µM",-26.5%
same,inhibition,"[13]; single agent, at 5 µM",-19.8%
same,inhibition,[14]; at 0.5 µM,-0.47% (inactive)
same,inhibition,"[14]; cisplatin combo, at 5 µM",8.1%
same,inhibition,"[14]; measured here: BGB IC40 combination, at 0.05 µM",-349%
same,inhibition,[14]; [19],-0.428%
same,inhibition,"[14]; single agent, at 5 µM",-0.98%
same,inhibition,[15]; at 0.5 µM,3.16% (inactive)
same,inhibition,[15]; [17],-11.9%
same,inhibition,[15]; [18],9.28%
same,inhibition,"[15]; single agent, at 0.05 µM",-3.32%
same,inhibition,"[15]; single agent, at 5 µM",19.3%

# From PubChem BioAssay
